Test [1] can be described thus: NCI Yeast Anticancer Drug Screen. Data for the rad50 strain (AID 155).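 Also: 0% = growth of vehicle-only cultures of the same strain.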 Conditions: S. cerevisiae rad50 strain growth inhibition, hits give high values. An outline of the steps: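 DNA repair mutant yeast, compound exposure, growth read-out; inhibition is taken relative to vehicle.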
Test [2] is described as follows: NCI Yeast Anticancer Drug Screen. Data for the mec2-1 strain (AID 157). The conditions noted are these: S. cerevisiae mec2-1 strain, hits give high values. An outline of the steps: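 Using mec2-1 yeast: add compound, measure growth, express inhibition versus vehicle-treated cultures.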
The nature of test [3]: NCI Yeast Anticancer Drug Screen. Data for the sgs1 mgt1 strain (AID 161).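 Also: 0% = growth of cultures given vehicle only.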 The conditions noted are these: S. cerevisiae sgs1 mgt1 strain, hits give high values. The method in brief:
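Percent growth inhibition was derived by comparing compound-exposed mutant yeast with vehicle-exposed cultures. The strain carries alterations in DNA damage repair.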

A short description of test [4]: NCI Yeast Anticancer Drug Screen. Data for the cln2 rad14 strain (AID 165).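 Also: 0% = growth equal to vehicle treated cultures.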 The conditions noted are these: S. cerevisiae cln2 rad14 strain, hits give high values. The method in brief: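 Yeast strain cln2 rad14, bearing defects in cell cycle control and DNA repair, serves as the test system; values reflect growth inhibition compared with vehicle.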
Test [5] can be described thus: NCI Yeast Anticancer Drug Screen. Data for the bub3 strain (AID 167). Conditions: S. cerevisiae bub3 mutant strain, hits give high values. An outline of the steps: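 In this screen, a yeast mutant lacking normal mitotic checkpoint function is challenged with compound. Relative growth versus vehicle gives the inhibition value.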
Test [6] in a line: NCI Yeast Anticancer Drug Screen. Data for the mlh1 rad18 strain (AID 175). Conditions: S. cerevisiae mlh1 rad18 strain growth inhibition, hits give high values. An outline of the steps: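 Steps: expose repair-defective yeast to compound; measure growth; express inhibition against vehicle-treated controls.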
Where [7] appears, read: at 5.0 µM (retest, dose inferred, filed as 0.5).
Setting [8] is: at 50.0 µM (retest, dose inferred, filed as 5.0).

In PubChem BioAssay (NCI) one finds growth inhibition data, which are given here for 10 compounds.

This is part of a sample that, as a whole, favours compounds with a hit. Of some 79,000 tested, about 15% had one in any assay. Values without a mark were called inactive. Activity calls are given as the source filed them. Rule as the data show it: active = growth inhibition above about 70%; inactive = the rest.

In the case of `COc1ccc(C(=O)C(CCC(=O)/C=C/c2ccccc2)S(C)(=O)=O)cc1` (stereo not given), the growth inhibition in test [1] (setting [7]) is 8%; in test [1] (setting [8]) it was 10%; in test [1] (at 50.0 µM), 9.25%; in test [2] (setting [7]) it was -12%; in test [2] (setting [8]), 15%; in test [2] (at 50.0 µM) it was 3.5%. Besides, the growth inhibition in test [3] (setting [7]) is 5%; in test [3] (setting [8]), 13%; in test [3] (at 50.0 µM) it was 17.2%; in test [4] (setting [7]) it was 2%; in test [4] (setting [8]), -8%; in test [4] (at 50.0 µM), 39.9%. For the same compound, the growth inhibition was -7% in test [5] (setting [7]); 6% in test [5] (setting [8]); 0.7% in test [5] (at 50.0 µM); 0% in test [6] (setting [7]); -5% in test [6] (setting [8]); 2.4% in test [6] (at 50.0 µM).

Turning to `O=C1C2=Cc3ccccc3CCN2c2ccccc21`, the growth inhibition in test [1] (setting [7]) is 4%; in test [1] (setting [8]), 4%; in test [1] (at 50.0 µM), 88.3% (active); in test [2] (setting [7]), -6%; in test [2] (setting [8]) it was -6%; in test [2] (at 50.0 µM), 90.7% (active). Moreover, the growth inhibition in test [3] (setting [7]) is 1%; in test [3] (setting [8]), 1%; in test [3] (at 50.0 µM), 89.8% (active); in test [4] (setting [7]), -8%; in test [4] (setting [8]) it was -8%; in test [4] (at 50.0 µM), 86.2% (active). The growth inhibition in test [5] (setting [7]) was 2%; in test [5] (setting [8]), 2%; in test [5] (at 50.0 µM), 89.8% (active); in test [6] (setting [7]), 2%; in test [6] (setting [8]), 2%; in test [6] (at 50.0 µM), 83.1% (active).

Consider `CN(C)c1ccc(N=Nc2cccc3ccccc23)cc1`, for which the growth inhibition in test [1] (setting [7]) was 8%; in test [1] (setting [8]), 75% (active); in test [1] (at 50.0 µM), 34%; in test [2] (setting [7]) it was 3%; in test [2] (setting [8]) it was 89% (active); in test [2] (at 50.0 µM), 0.15%. For the same compound, the growth inhibition in test [3] (setting [7]) is 10%; in test [3] (setting [8]) it was 85% (active); in test [3] (at 50.0 µM) it was 4.3%; in test [4] (setting [7]), 1%; in test [4] (setting [8]) it was 51%; in test [4] (at 50.0 µM) it was 50.2%. The growth inhibition in test [5] (setting [7]) was -5%; in test [5] (setting [8]), 88% (active); in test [5] (at 50.0 µM), -5.65%; in test [6] (setting [7]), -6%; in test [6] (setting [8]), 42%; in test [6] (at 50.0 µM), 12.5%.

Turning to `CCCCCCCCCCCC1=NCCN1CCNCCCC`, the growth inhibition is 6% in test [1] (setting [7]); 75% (active) in test [1] (setting [8]); 36.6% in test [1] (at 50.0 µM); 5% in test [2] (setting [7]); 90% (active) in test [2] (setting [8]); 98.7% (active) in test [2] (at 50.0 µM). For the same compound, the growth inhibition in test [3] (setting [7]) is 6%; in test [3] (setting [8]) it was 96% (active); in test [3] (at 50.0 µM), 44.2%; in test [4] (setting [7]), 9%; in test [4] (setting [8]), 66%; in test [4] (at 50.0 µM), 97.3% (active). The growth inhibition in test [5] (setting [7]) was 4%; in test [5] (setting [8]), 79% (active); in test [5] (at 50.0 µM) it was 98.4% (active); in test [6] (setting [7]), 11%; in test [6] (setting [8]) it was 92% (active); in test [6] (at 50.0 µM) it was 98.8% (active).

For `CN1CCN(CCOC(=O)N2c3ccccc3Sc3ccccc32)CC1`, the growth inhibition in test [1] (setting [7]) is 1%; in test [1] (setting [8]) it was 1%; in test [1] (at 50.0 µM), 9.45%; in test [2] (setting [7]), 2%; in test [2] (setting [8]), -2%; in test [2] (at 50.0 µM), -13.2%. In addition, the growth inhibition is -1% in test [3] (setting [7]); 2% in test [3] (setting [8]); 45.5% in test [3] (at 50.0 µM); 0% in test [4] (setting [7]); 1% in test [4] (setting [8]); -13.9% in test [4] (at 50.0 µM). In addition, the growth inhibition is -2% in test [5] (setting [7]); -4% in test [5] (setting [8]); 15.6% in test [5] (at 50.0 µM); -4% in test [6] (setting [7]); -3% in test [6] (setting [8]); 4.4% in test [6] (at 50.0 µM).

For `N#Cc1c(-c2ccc(Cl)cc2)c(-c2ccc(Cl)cc2)nn(CCOC(=O)CCC(=O)O)c1=O`, the growth inhibition is 8% in test [1] (setting [7]); 76% (active) in test [1] (setting [8]); 89% (active) in test [1] (at 50.0 µM); -3% in test [2] (setting [7]); 76% (active) in test [2] (setting [8]); 88.8% (active) in test [2] (at 50.0 µM). For the same compound, the growth inhibition in test [3] (setting [7]) is 22%; in test [3] (setting [8]) it was 66%; in test [3] (at 50.0 µM) it was 78.1% (active); in test [4] (setting [7]), -3%; in test [4] (setting [8]), 86% (active); in test [4] (at 50.0 µM), 85.2% (active). Besides, the growth inhibition in test [5] (setting [7]) is 16%; in test [5] (setting [8]), 83% (active); in test [5] (at 50.0 µM), 84% (active); in test [6] (setting [7]), 8%; in test [6] (setting [8]), 81% (active); in test [6] (at 50.0 µM), 87% (active).

Turning to `O=C(Nc1ccccc1)OCCc1ccc(Br)cc1`, the growth inhibition in test [1] (setting [7]) is -10%; in test [1] (setting [8]), -9%; in test [1] (at 50.0 µM) it was 13.2%; in test [2] (setting [7]), -23%; in test [2] (setting [8]), -31%; in test [2] (at 50.0 µM), 23.7%. Also, the growth inhibition was -1% in test [3] (setting [7]); -11% in test [3] (setting [8]); 14.4% in test [3] (at 50.0 µM); 1% in test [4] (setting [7]); -2% in test [4] (setting [8]); -7.85% in test [4] (at 50.0 µM). Moreover, the growth inhibition was -5% in test [5] (setting [7]); 7% in test [5] (setting [8]); 6.1% in test [5] (at 50.0 µM); -5% in test [6] (setting [7]); 0% in test [6] (setting [8]); -3.25% in test [6] (at 50.0 µM).

On to `CC1CCC(C(C)C2C(O)CC3C4CC=C5CC(O)CCC5(C)C4CCC32C)NC1` (stereo not given), for which the growth inhibition is -23% in test [1] (setting [7]); 81% (active) in test [1] (setting [8]); 66.8% in test [1] (at 50.0 µM); 1% in test [2] (setting [7]); 18% in test [2] (setting [8]); 25.1% in test [2] (at 50.0 µM). Further, the growth inhibition in test [3] (setting [7]) was 12%; in test [3] (setting [8]), 96% (active); in test [3] (at 50.0 µM), 88.5% (active); in test [4] (setting [7]), 3%; in test [4] (setting [8]), 23%; in test [4] (at 50.0 µM), 23.8%. Moreover, the growth inhibition is -1% in test [5] (setting [7]); 70% (active) in test [5] (setting [8]); 10.9% in test [5] (at 50.0 µM); 10% in test [6] (setting [7]); 54% in test [6] (setting [8]); 57.5% in test [6] (at 50.0 µM).

On to `ClC1=C(Cl)C2c3ccccc3C1c1ccccc12`, for which the growth inhibition in test [1] (setting [7]) was -4%; in test [1] (setting [8]), 97% (active); in test [1] (at 50.0 µM), 93.6% (active); in test [2] (setting [7]), 6%; in test [2] (setting [8]) it was 97% (active); in test [2] (at 50.0 µM), 76.2% (active). For the same compound, the growth inhibition in test [3] (setting [7]) is 0%; in test [3] (setting [8]) it was 97% (active); in test [3] (at 50.0 µM), 95.7% (active); in test [4] (setting [7]) it was -4%; in test [4] (setting [8]), 97% (active); in test [4] (at 50.0 µM) it was 65.2%. Moreover, the growth inhibition in test [5] (setting [7]) was -9%; in test [5] (setting [8]), 98% (active); in test [5] (at 50.0 µM), 47.9%; in test [6] (setting [7]) it was -5%; in test [6] (setting [8]), 97% (active); in test [6] (at 50.0 µM) it was 95.7% (active).

`Cc1c2c(c(C)c3ccncc13)S(=O)(=O)c1ccccc1-2`: the growth inhibition was 88% (active) in test [1] (setting [7]); 87% (active) in test [1] (setting [8]); 94.3% (active) in test [1] (at 50.0 µM); 52% in test [2] (setting [7]); 69% in test [2] (setting [8]); 36.2% in test [2] (at 50.0 µM). For the same compound, the growth inhibition was 38% in test [3] (setting [7]); 65% in test [3] (setting [8]); 55.3% in test [3] (at 50.0 µM); 39% in test [4] (setting [7]); 36% in test [4] (setting [8]); 28.9% in test [4] (at 50.0 µM). For the same compound, the growth inhibition in test [5] (setting [7]) was 41%; in test [5] (setting [8]), 33%; in test [5] (at 50.0 µM), 55%; in test [6] (setting [7]), 75% (active); in test [6] (setting [8]), 85% (active); in test [6] (at 50.0 µM), 79.9% (active).
